# Compound activity (PubChem)
# Dyrk1A ADPGlo: blocks rat Dyrk1A kinase activity | AID 504441 | inhibition, % at 12.5 µM | 310,000 tested, 0.43% active | ADP-Glo luminescence, NFATc1 peptide; in the data active means inhibition above about 50%;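 further: plate controls were vehicle with enzyme for no effect and no enzyme for full effect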
# GC-A act: GC-A (human) enzyme activation; 370,000 tested, 0.14% active; AID 1671463; P16066; activation, % at 10 µM; HEK293 GC-A cells, cGMP TR-FRET, EC30 ANP; 0% at EC30 ANP, 100% saturating ANP; in the data active means activation above about 40%
# GC-B act: GC-B (human) receptor activation | P20594 | HEK293-GC-B cells, CNP EC30, cGMP TR-FRET; 0% at EC30 CNP, 100% saturating CNP | activation, % at 10 µM | 370,000 tested, 0.11% active | AID 1920062;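 active means activation at 10 µM reaching about 35% in either raw or pattern-adjusted values, limit read from the data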
# HSF1 activator: increases HSF-1 driven luciferase reporter signal. NIH3T3-HGL HSF-1 luciferase reporter, MG132, 8 h; 100% = twice DMSO control signal. activation, % at 9 µM. 300,000 tested, 1.7% active. AID 504408;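 active means mean replicate activation of at least 50% with a set share of replicates each reaching 50%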;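 further: 0% = median of the neutral control wells and 100% = twice that signal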
# HSF1 inhib: HSF1 inhibition | activity change, negative = inhibition, % at 7.5 µM (by protocol) | 300,000 tested, 0.77% active | NIH3T3-HGL HSE-luciferase, MG132-induced, luminescence 8 h; stronger effect = lower value | AID 2098;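 active means more than half of replicate wells show activity change below -50%, luminescence cut by over half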;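 further: luciferase reports HSF-1 transcriptional activity via heat shock element; 0% = median of DMSO wells and -100% = zero luminescence signal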
# aDG glyco up: increases alpha dystroglycan glycosylation | AID 624168 | 360,000 tested, 0.22% active | Pro5-aDG cells, alpha-DG glycosylation AlphaScreen (IIH6); 0% Pro5, 100% B10-LARGE cell signal | activation, % at 10 µM;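 active means activation of at least 8% versus controls, or a plate z-score of at least 8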;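 further: Pro5 are CHO cells carrying HIG-tagged alpha-DG that lacks glycosylation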
# * = called active by the depositor; . = no result given. Rows were chosen to be rich in hits. Some 2.5% of all compounds tested hit in one or more screens of this group.
SMILES,Dyrk1A ADPGlo,GC-A act,GC-B act,HSF1 activator,HSF1 inhib,aDG glyco up
CCCc1cc(=O)oc2c3c(cc(OCC(=O)N[C@@H](C)C(=O)O)c12)OC(C)(C)CC3,4.7,1.6,4.7,66.7*,17.6,-0.1
C/C(=N\N=C\c1cccc(F)c1)c1nnn(-c2nonc2N)c1C,-2.5,-2.4,-3.9,-4.9,9.7,0.1
O=C(Nc1ccc(Cl)cc1)Nc1csc([N+](=O)[O-])c1,.,13.2,2.4,84.3*,62.8,-0.2
Cc1nn2c(CN(C(=O)COc3ccccc3)c3ccccc3)nnc2c2ccccc12,-6.8,-8.1,-3.5,0.9,-8.7,0.1
N=c1c(S(=O)(=O)c2ccc(F)cc2)cc2c(=O)n3ccccc3nc2n1CC1CCCO1 (stereo unspecified),4.0,11.1,2.3,-0.5,-1.9,-0.1
Cc1nc2cc(NC(=O)Nc3ccc(Br)cc3)ccc2o1,-3.8,-6.8,1.7,58.3*,18.9,0.0
Cc1nc2ccc(S(=O)(=O)NC(C(=O)Nc3nccs3)C(C)C)cc2s1 (stereo unspecified),6.0,-0.9,2.4,-1.0,2.4,0.1
Cc1cccc(-c2nc(=S)c3c(n2Cc2ccco2)CCCC3)c1,-9.4,-0.9,-1.4,10.5,-1.6,0.0
CCCOc1ccc(/C(O)=C2/C(=O)C(=O)N(CCN(C)C)C2c2ccc(O)c(OC)c2)cc1 (stereo unspecified),-7.0,.,.,-80.1,-76.9*,-0.1
COc1ccc(C2C(C#N)=C(N)Oc3c2oc(CO)cc3=O)cc1 (stereo unspecified),1.4,0.5,-1.5,-7.8,4.6,-0.3
CC(=O)Nc1ccc(NC(=O)CSc2ncc(C(=O)Nc3ccc(Cl)cc3)c(=O)n2C)cc1,-4.3,.,.,48.2,46.6,0.3
COc1ccc2cc3c(N)nn(C(=O)c4ccc(Cl)c([N+](=O)[O-])c4)c3nc2c1,0.6,-7.7,1.4,-24.5,-30.7,-0.5
Cc1ccc2nc(=O)c(NNc3ccccc3)cnc2c1,-0.3,-7.5,-3.4,22.1,13.0,-0.2
CC(C)c1nn2c(=O)cc(O)nc2s1,-6.2,0.6,-3.5,.,.,-0.1
Cc1[nH]c2ccccc2c1C(=O)Cn1c(=O)oc2ccccc21,-0.9,-6.0,-2.6,76.1*,33.0,0.1
CCN(Cc1nc(-c2ccc(Cl)cc2)no1)CC1CCCO1 (stereo unspecified),-1.9,0.7,3.3,13.0,4.2,-0.1
COc1ccc(-n2c(SCC(=O)Nc3cc(C)on3)nc3c([nH]c4ccccc43)c2=O)cc1OC,1.7,71.5*,-4.5,4.2,-0.7,0.5
O=C(N/N=C/C=C/c1ccco1)c1ccccc1Cl,7.6,2.8,-1.5,68.8*,42.4,-0.2
Cc1ccc(NC2CC(=O)N(CCc3ccccc3)C2=O)cc1 (stereo unspecified),-4.3,1.8,3.1,16.5,5.8,-0.2
Cc1ccc(NC(=O)c2cc(S(=O)(=O)N3CCCCC3)ccc2N2CCOCC2)cc1S(=O)(=O)N(C)C,2.9,-5.7,1.6,.,.,-0.1
N#CCC(=O)NN=C1CCCCCCCCCCC1,11.2,-3.2,-1.6,-0.4,-10.0,-0.1
CCn1c(-c2ccsc2)nc2c1c(=O)[nH]c(=O)n2Cc1ccccc1,-3.4,30.8,41.8*,55.7*,22.4,-0.3
Cc1nn(-c2nc3ccccc3[nH]2)c(N)c1-c1ccccc1,-1.7,5.2,8.1,71.4*,44.8,-0.1
CCOc1ccc(NC(=S)N2CCC(c3nc4ccccc4[nH]3)CC2)cc1,-2.1,2.0,-6.0,-6.4,-6.0,0.3
CC1(C)CC(=O)C(=Cc2cn(-c3ccccc3)nc2-c2ccccc2)C(=O)C1,13.1,15.8,19.1,147.2*,100.3,0.3
SMILES,Dyrk1A ADPGlo,GC-A act,GC-B act,HSF1 activator,HSF1 inhib,aDG glyco up
CC(C)(C)NC(=S)NNC(=O)c1cccc(Br)c1,3.0,-0.3,-0.9,4.2,3.6,1.2
CN(C)CCNC(=O)CN1C(=O)COc2ccc(C(C)(C)C)cc21,-14.7,-5.2,4.1,-75.4,-67.9*,-0.2
O=C1CC(c2ccc(Cl)c([N+](=O)[O-])c2)c2ccc3ccccc3c2N1 (stereo unspecified),-5.4,-11.1,10.2,-72.3,-64.8*,0.3
Cc1cc(Nc2ccccc2)n(-c2ccc(C(=O)O)cc2)n1,-4.8,0.4,4.2,.,.,-0.2
NS(=O)(=O)c1cccc(NC(=O)CNC(=O)CC23CC4CC(CC(C4)C2)C3)c1,-8.9,0.4,1.7,-82.0,-76.8*,1.5
Cc1nn(-c2ccccc2Cl)c(Cl)c1/C=N/Nc1nc2ccccc2s1,0.3,-3.0,-5.1,-85.6,-83.9*,-0.3
O=c1c2sc(-c3ccccc3)cc2nc2n1CCCCC2,7.7,-18.2,-11.2,55.5*,32.3,0.1
COc1ccc(/C=N/NC(=O)c2ccc3c(c2)OCCO3)cc1[N+](=O)[O-],-0.3,0.4,-6.7,-76.3,-79.6*,-0.2
COc1ccc(-c2nnc(SCC(=O)c3ccc(C)o3)o2)cc1,-2.5,-1.3,1.9,17.2,21.9,1.4
Nc1nc2nn(-c3ccccc3)nc2c(=O)[nH]1,4.8,-3.8,-5.1,55.1*,20.8,0.3
c1ccc(-c2ccc3[nH]ccc3c2)cc1,-1.7,4.8,-1.5,.,.,-0.3
CCOc1ccc(-c2nc(CSCC(=O)NC3CC3)c(C)o2)cc1,-2.5,.,.,-85.3,-84.5*,0.1
COCCn1c(SCC(=O)NCCc2ccccc2)nnc1-c1ccco1,-4.0,-1.6,-0.2,54.9*,27.0,-0.2
CCCCN(C)C(=O)C1CCC(CNS(=O)(=O)c2ccc3c(c2)CC(C)N3C(=O)C2CC2)CC1 (stereo unspecified),-3.2,3.8,6.1,60.8*,14.8,0.0
CCOC(=O)c1cc(-c2ccc(F)cc2)nc2c1c(=O)[nH]c(=O)n2Cc1ccccc1,-2.8,37.2,43.1*,-0.9,-2.0,-0.1
COc1ccc(NC(=O)c2nn(C)c(=O)c3ccccc23)cc1S(=O)(=O)Nc1ccccc1Cl,0.1,1.9,1.3,64.7*,47.4,0.7
COc1ccc2cc3c(N)nn(C(=O)c4ccccc4[N+](=O)[O-])c3nc2c1,17.1,-0.1,-2.6,-62.7,-53.5*,0.3
O=C(Nc1cccs1)Nc1ccc(F)cc1F,-4.2,2.8,1.5,98.2*,46.7,0.2
N#Cc1ccsc1NC(=O)COC(=O)c1ccc(NC(N)=O)cc1,.,-5.8,2.4,35.1,19.2,-0.1
